Screens deposited in PubChem by National Center for Advancing Translational Sciences (NCATS).
POLI inh: qHTS for Inhibitors of Polymerase Iota; AID 588590, 2011; DNA polymerase iota (Homo sapiens), Q9UNA4; Potency, µM (series often up to 115 µM), without a hit: at the top dose activity, negative = inhibition, hits mostly inhibitors; 390,000 tested, 1% active; Pol iota fluorescent replication assay, 10 min
Target sequence (Q9UNA4 whole entry, looked up): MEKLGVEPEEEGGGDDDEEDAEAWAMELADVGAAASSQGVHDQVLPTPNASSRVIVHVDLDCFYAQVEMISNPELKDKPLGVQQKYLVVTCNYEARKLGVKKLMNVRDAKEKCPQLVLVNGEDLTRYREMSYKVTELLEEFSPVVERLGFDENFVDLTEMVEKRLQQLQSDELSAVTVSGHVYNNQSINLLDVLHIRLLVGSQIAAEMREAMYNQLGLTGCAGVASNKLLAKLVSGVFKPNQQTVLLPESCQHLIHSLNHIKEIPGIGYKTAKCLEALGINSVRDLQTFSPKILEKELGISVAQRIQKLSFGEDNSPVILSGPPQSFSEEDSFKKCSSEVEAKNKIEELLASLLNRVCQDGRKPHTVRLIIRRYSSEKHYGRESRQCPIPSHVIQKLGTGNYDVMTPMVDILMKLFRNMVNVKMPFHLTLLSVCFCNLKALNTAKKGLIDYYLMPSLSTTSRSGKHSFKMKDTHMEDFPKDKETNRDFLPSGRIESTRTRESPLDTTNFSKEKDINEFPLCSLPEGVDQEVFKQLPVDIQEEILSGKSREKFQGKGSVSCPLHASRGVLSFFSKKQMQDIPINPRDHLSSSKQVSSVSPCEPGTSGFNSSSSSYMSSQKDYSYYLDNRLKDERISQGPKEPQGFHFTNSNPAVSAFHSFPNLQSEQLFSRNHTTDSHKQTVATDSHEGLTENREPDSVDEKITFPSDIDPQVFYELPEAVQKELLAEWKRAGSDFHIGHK
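Fluorescent replication assay read twice, at 0 min and 10 min after adding 50 nM (final) substrate. Enzyme (10 nM) and compounds were first incubated 15 min at room temperature; enzyme-free buffer wells were negative controls.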
Pol kappa inh-1: qHTS for Inhibitors of Polymerase Kappa. Potency, µM (top dose mostly 107 µM), inactives show at the highest dose activity, negative = inhibition, most hits filed as inhibitors. 400,000 tested, 0.53% active. purified Pol kappa, fluorescent DNA synthesis assay, 10 min. DNA polymerase kappa (Homo sapiens), Q9UBT6; also: % is scaled to controls: 0 for no effect and ±100 for the full control effect
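Pol kappa 10 nM + cpd, 15 min RT; start w/ substrate 50 nM final; fluorescence kinetic read, 0 and 10 min. Neg ctrl: buffer, no enzyme.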
APEX1 inh: qHTS Assay for Inhibitors of the Human Apurinic/apyrimidinic Endonuclease 1 (APE1). Potency, µM (top dose mostly 65.8 µM), for inactives: at the top dose activity change, negative = inhibition, usual class: inhibitors. recombinant APE1, TAMRA/BHQ-2 abasic DNA cleavage fluorescence. DNA repair nuclease/redox regulator APEX1 (Homo sapiens), P27695. 350,000 tested, 0.35% active;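 also: plate controls were vehicle for no effect and reference inhibitor for full effect; nearly all actives have a fitted effect of over 55% in size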
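Measures dequenching upon AP-site incision of a 5'-TAMRA/3'-BHQ-2 THF-containing duplex, 50 nM; human APE1 0.75 nM after 15 min room-temperature exposure to compound; kinetic three-point read at one-minute spacing.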
L3MBTL1 inh: qHTS Assay for the Inhibitors of L3MBTL1; Potency, µM (doses to about 57.1 µM), without a hit: at the highest dose activity, negative = inhibition, hits mostly inhibitors; 230,000 tested, 0.66% active; AlphaScreen L3MBTL1–H3K9me1 peptide binding; Lethal(3)malignant brain tumor-like protein 1 (Homo sapiens), Q9Y468; also: % is scaled to controls: 0 for no effect and ±100 for the full control effect; nearly all actives have a fitted effect of over 60% in size
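L3MBTL1 50 nM + b-AHA-H3(1-15)K9me1 75 nM, 30 min RT; compound added, 30 min RT; streptavidin donor/Ni-chelate acceptor beads 10 ug/mL each final, 30 min RT dark; AlphaScreen read.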
Pol eta inh-1: qHTS for Inhibitors of Polymerase Eta. recombinant Pol eta, fluorescent DNA replication assay. Potency, µM (doses to about 114 µM), for the others: at the highest dose activity change, negative = inhibition, most hits filed as inhibitors. 390,000 tested, 1.2% active. AID 588591, 2011; also: % is scaled to controls: 0 for no effect and ±100 for the full control effect
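Fluorescent replication assay: 50 nM final substrate added after a 15 min room-temperature compound preincubation with 10 nM enzyme. Signal taken at 0 min and again at 10 min.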
POLB inh: qHTS Assay for Inhibitors of DNA Polymerase Beta | P06746 | Pol beta primer extension/strand displacement, fluorescence kinetic | Potency, µM (series often up to 114 µM), for the others: top-dose activity change, negative = inhibition, most hits filed as inhibitors | 340,000 tested, 1.3% active | AID 485314, 2010; also: % is scaled to controls: 0 for no effect and ±100 for the full control effect
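Homogeneous kinetic assay of primer extension and strand displacement by 10 nM Pol beta, preincubated 15 min at room temperature with compound before 50 nM substrate (final) was added. Read at 0 and 10 min; four-parameter Hill fit.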
PGK validate: qHTS for inhibitors of Phosphogylcerate Kinase: Hit Validation Screen; shares compounds with Pol kappa inh-1; Potency, µM (series often up to 57.5 µM), for inactives: at the highest dose activity change, negative = inhibition, hits mostly inhibitors; 500 tested, 79% active; TbPGK coupled GAPDH assay, Kinase-Glo luminescence; also: % is scaled to controls: 0 for no effect and ±100 for the full control effect; nearly all actives have a fitted effect of over 65% in size
Pol iota confirm: qHTS for Inhibitors of Polymerase Iota: Confirmatory Assay for Cherry-picked Compounds. shares compounds with Pol kappa inh-1. Pol iota primer extension, TAMRA/BHQ fluorescence. Potency, µM, usual class: inhibitors. 1,500 tested, 77% active
Pol kappa inh-2: qHTS for Inhibitors of Polymerase Kappa: Confirmatory Assay for Cherry-picked Compounds; purified Pol-kappa, fluorescent strand-displacement substrate; shares compounds with Pol eta inh-1; 920 tested, 76% active; AID 720501, 2013; Potency, µM, usual class: inhibitors
Pol eta inh-2: qHTS for Inhibitors of Polymerase Eta: Confirmatory Assay for Cherry-picked Compounds. Potency, µM, usual class: inhibitors. 2,600 tested, 64% active. AID 720502, 2013. Pol eta primer extension, TAMRA/BHQ fluorescence, 10 min. shares compounds with Pol eta inh-1
Numbers without * were called inactive; ? = inconclusive; nt = not tested or not shown; [ ] = dose if it differs, or a comment. Hits are enriched below; roughly 2.5% of the tested compounds scored in any of these assays. Calls follow the shape of the dose curve; as a rule, active = well fitted curve in the direction sought with a large enough effect; inconclusive = small, poorly fitted or top-dose-only effect, or another doubt; inactive = no such curve, though single readings can be large; an effect the other way counts as inactive or inconclusive. Potency is read from the fitted curve at half-maximal effect.

SMILES	POLI inh	Pol kappa inh-1	APEX1 inh	L3MBTL1 inh	Pol eta inh-1	POLB inh	Pol iota confirm	Pol eta inh-2	others
NS(=O)(=O)c1ccc(N=Nc2c[nH]c(=O)c(O)c2)cc1	14µM*	?	?	?	22µM*	?	nt	54*	PGK validate=18µM*
COc1cc(-c2c(-c3ccc4c(c3)OCO4)noc2-c2ccsc2)cc(OC)c1OC	10%	7%	nt	nt	nt	nt	nt	nt
Cc1nc2sc3c(O)cc(=O)[nH]c3c2c(C)c1C	3%	-6%	-4%	nt	0%	-8%	nt	nt
C/C=C(/C)C(=O)Nc1cccc(C2=NOC3(C2)C[C@H](C(N)=O)N(C(=O)c2ccc(Cl)cc2)C3)c1 (stereo partly drawn)	41%	5%	4%	nt	-13%	-4%	nt	nt
CCOC(=O)c1oc2ccc(Br)cc2c1COC(=O)C1=COCCO1	11%	-13%	-22%	7%	-13%	nt	nt	nt
Cc1noc(C)c1NC(=O)N(C)C[C@H]1Oc2ccc(NC(=O)CCC(F)(F)F)cc2C(=O)N([C@H](C)CO)C[C@@H]1C	-8%	-4%	9%	5%	-12%	nt	nt	nt
Cc1ccccc1Nc1nn2c(=O)c3ccc(C(=O)NCc4ccccc4)cc3nc2s1	79µM*	0%[60.1 µM]	nt	nt	?	13µM*	?	nt
O=C(CSc1ncnc2sc3c(c12)CCCCC3)NCc1ccco1	?	-28%	-1%	nt	4%	?	nt	nt
CCOC(=O)C1=C(C)N=c2s/c(=C/c3cccc([N+](=O)[O-])c3O)c(=O)n2C1c1ccc(OC)cc1OC (stereo not drawn)	?	-7%	24µM*	?	50µM*	1%	75*	76*
Cc1cc(NC(=O)CSc2ccc(-c3nc4cc(C)c(C)cc4[nH]3)cn2)no1	23%	8%	2%	-15%	-16%	0%	nt	nt	PGK validate=5%
CC(=O)c1ccc(S(=O)(=O)Nc2cccc(-n3cnnn3)c2)cc1	20µM*	?	-47%	nt	7.9µM*	?	75*	30*
CCOc1ccc(CCNC(=O)c2cnc3sc(N4CCCC4)nn3c2=O)cc1	11%	-16%	nt	nt	-13%	-11%	nt	nt
CCOc1ccc(-c2cc(C(=O)NCCc3ccccc3)c3c(-c4ccc(C)cc4)[nH]nc3n2)cc1	-12%	0%	nt	nt	-16%	12%	nt	nt
CC1=Nc2cc(C(=O)NCCc3ccc(Cl)cc3)ccc2Sc2ccc(C)cc21	1%	-4%	nt	nt	-14%	7%	nt	nt
Cc1cc2[nH]c3c(c[n+](C)c4ccccc34)c2cc1C	4.5µM*	25µM*	5%	10%	?	1.3µM*	15*	nt
COc1cccc(CC(=O)N2CCC(n3nccc3NC(=O)C3CCOC3)CC2)c1 (stereo not drawn)	31%	-2%	24%	nt	-25%	26%	nt	nt
Cc1ccc(SC2=C(Sc3ccc(C)cc3)C(=O)c3ccccc3C2=O)cc1	6.3µM*	5%	14%	?	18µM*	1%	?	85*
